Laboratory results taken from PubChem BioAssay AID652208 (Broad Institute, 2013).
Entries with a potency or affinity are not part of this list. The source made the active and inactive calls.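 How the source made its calls: active means Loss of cell signal with fitted half-effect dose at or below twice the top valid tested dose; inconclusive means Poor fit, or flat fit from -70 to -30 percent; inactive means Half-effect above limit, rising signal, or flat within 30 percent.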

Assay: HEK293T cell cytotoxicity, dose response, cytotoxicity control for HIV Vif inhibitor project, cherry-picks (AID 652208)

Row | SMILES | outcome
1 | CC(C(=O)O)c1ccc(N2Cc3ccccc3C2=O)cc1 (stereo not drawn) | inactive
2 | Cc1nnc2ccc(-c3ccc(NS(=O)(=O)c4ccc(Cl)s4)cc3)nn12 | inactive
3 | O=C(CCCn1c(=S)[nH]c2ccccc2c1=O)N1CCN(c2cccc(Cl)c2)CC1 | inactive
4 | COc1cc2[nH]c(=O)n(CCCC(=O)NC3CCCCC3)c(=O)c2cc1OC | inactive
5 | Oc1[nH]c(=S)sc1/C=C1\C(c2ccccc2)=Nc2ccccc21 | inactive
6 | CC(C)c1ccc(NC(=O)N2CCCC2C(=O)Nc2ccc(-n3cnnn3)cc2)cc1 (stereo not drawn) | inactive
7 | O=C(CCNC(=O)c1ccco1)Nc1ccc(OC(F)(F)F)cc1 | inactive
8 | O=C(CSc1ncccn1)NC(=O)Nc1ccc2c(c1)OCCO2 | inactive
9 | COc1ccc(-c2nc(CS(=O)(=O)CC(=O)NCCc3ccccc3)c(C)o2)cc1 | inactive
10 | O=C(CCCOc1ccc(Br)cc1)NNC(=O)c1ccncc1 | inactive
11 | CCN1CCc2c(sc(N)c2C(N)=O)C1 | inactive
12 | COc1cc(C(C)=O)ccc1OCC(=O)NCC1(N2CCCCC2)CCCCC1 | inactive
13 | COc1cccc(N2CCN(S(=O)(=O)c3cc4c(cc3C)N(C)CCO4)CC2)c1 | inactive
14 | CCOC(=O)c1nc(Nc2ccc(C(=O)OC)cc2)c2ccccc2n1 | inactive
15 | O=C(Nc1cnccn1)Nc1ccccc1Cl | inactive
16 | COc1cc(-c2cc(=O)c3c(O)c(OC)c(OC)c(O)c3o2)ccc1O | inactive
17 | CCOc1ccc(S(=O)(=O)NCc2ccccn2)cc1NC(=O)c1ccccc1 | inactive
18 | Cc1nc(-c2ccc(O)c(O)c2)cs1 | inactive
19 | CCC(=O)Nc1ccc(-c2nnc(SCc3ccc(C(=O)Nc4nccs4)cc3)n2CC)cc1 | inactive

Row | SMILES | outcome
20 | Cc1ccc(Nc2nc(N)nc(CSc3nnc(-c4ccncc4)o3)n2)cc1 | inactive
21 | NCCCC[C@H](N[C@@H](CCc1ccccc1)C(=O)O)C(=O)N1CCC[C@H]1C(=O)O | inactive
22 | COc1cccc(CNc2ccc3c(c2)CCC3)c1 | inactive
23 | O=C(NC1CCCc2ccccc21)c1ccccc1Br (stereo not drawn) | inactive
24 | COc1ccc([C@H]2CC(=O)C=C(c3cc4ccccc4s3)C2)cc1 | inactive
25 | Cc1ncoc1C(=O)N1CCCC(C(=O)c2ccc(Oc3ccccc3)cc2)C1 (stereo not drawn) | inactive
26 | COc1ccc(CCNc2nnc(Sc3nnnn3-c3ccccc3)s2)cc1OC | inactive
27 | Cc1cccc(Nc2nc(-c3ccc(O)c(O)c3)cs2)n1 | inactive
28 | Cc1ccc(NC(=O)Cn2ncn3c(cc4ccccc43)c2=O)c(C)c1 | inactive
29 | CCCn1c(=N)c(C(=O)NCc2ccc3c(c2)OCO3)cc2c(=O)n3cccc(C)c3nc21 | inactive
30 | COc1cc(-c2cc(=O)c3c(O)c(OC)c(OC)cc3o2)cc(OC)c1O | inactive
31 | COc1cccc(NC(=O)CSc2nnc(Cc3ccc(OC)c(OC)c3)o2)c1 | inactive
32 | CCC(=O)N(CCC1(C(C)C)CCOC(C)(C)C1)Cc1ccco1 (stereo not drawn) | inactive
33 | CCC1(CC)NC(=O)N(CC(=O)Nc2ccc(OCc3ccccc3)cc2)C1=O | inactive
34 | NS(=O)(=O)c1ccc(NC(=O)CCC(=O)N2CCOCC2)cc1 | inactive
35 | COc1cc(OC)cc(C(=O)NC(C(=O)Nc2ccc3c(c2)OCO3)C(C)C)c1 (stereo not drawn) | inactive
36 | O=C(Nc1ccnc(-c2cccnc2)n1)c1cccs1 | inactive
37 | COc1c2occc2c(OC)c2c(=O)cc(C)oc12 | inactive
38 | COc1cccc(N2CCN(C(=O)c3ccc(CS(=O)c4ccc(C)cc4)o3)CC2)c1 (stereo not drawn) | inactive
